The source of these data is PubChem BioAssay AID1654 (Sanford-Burnham Center for Chemical Genomics, 2009).

Each structure is given as a SMILES string. In all, about 290,000 compounds went through this assay and about 1,500 (0.52%) were called active. What follows is part of a selection rich in actives, with near analogues and random picks from the rest. Values without a mark were called inactive. Cut-off read from the data, not from the text of the source: active = inhibition above about 50%; inactive = the rest.

The target of the experiment is Dual specificity protein phosphatase 3 (Homo sapiens) (UniProt P51452). Put plainly: inhibition of human DUSP3 activity – biochemical, absorbance, uHTS, primary screen (AID 1654). Conditions: recombinant VHR phosphatase, pNPP absorbance, at 13.3 µM, active compounds read high.
Chain of Dual specificity protein phosphatase 3 (Homo sapiens) (P51452 whole entry, looked up): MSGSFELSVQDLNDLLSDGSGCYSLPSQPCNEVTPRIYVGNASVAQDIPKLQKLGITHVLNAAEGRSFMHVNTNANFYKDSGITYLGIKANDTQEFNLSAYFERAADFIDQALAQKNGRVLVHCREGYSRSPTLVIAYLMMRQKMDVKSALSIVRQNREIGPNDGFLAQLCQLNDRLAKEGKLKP
Take `CCc1ccc(NC(=O)CN2CCC(C(=O)c3ccc(OC)cc3)CC2)cc1`: the inhibition – broadly, the drop in the measured response relative to a control, in per cent – was 52% (active).
With `CC(Sc1nnc(-c2ccccc2F)n1C1CC1)C(N)=O` (stereo not drawn) the figure was 11.3%.
In the case of `Cc1cc(-c2nnc(SCC(=O)Nc3ccc(F)cc3)n2N)n[nH]1`, the inhibition is 8%.
As to `COc1ccc(S(=O)(=O)N2CCC(C(=O)N3CCc4ccccc4C3)CC2)cc1OC`, the inhibition is 11.7%.
On to `CCOC(=O)c1sc2nc(C)[nH]c(=O)c2c1C`, for which the inhibition is 21.7%.
With `CCOc1ncccc1C(=O)N(C)CC(=O)Nc1ccc(F)cc1` the figure was 59.9% (active); with `CC1(C)C2CCC1(CS(=O)(=O)NCCc1c[nH]c3ccccc13)C(=O)C2` (stereo not drawn), -8.1%.
With `CCCCOP(=O)(c1ccc(N(C)C)cc1)C(O)c1cc(OC)ccc1OC` (stereo not drawn) the figure was 6.1%; with `CCOc1ccc(CN2CCN(CCCc3ccccc3)C(CCO)C2)cc1` (stereo not drawn), 8.1%; with `Cc1ccc(NC(=S)N(Cc2ccco2)C(C)c2cccs2)cc1` (stereo not drawn), 20.7%.
As to `CSc1ncccc1C(=O)OCc1ccc(Br)cc1`, the inhibition was 58.3% (active).
With `COc1ccc(CN(C)C(=S)Nc2ccc(Cl)cc2Cl)cc1` the figure was -0.1%; with `C/C(=N/O)c1ccc(N2C(=O)C3C4C=CC(C3C2=O)C2C3C(=O)N(c5ccc(/C(C)=N/O)cc5)C(=O)C3C42)cc1` (stereo not drawn), -7.1%.
`CSc1ccccc1-c1nnc(-c2ccc(Cl)cc2)o1`: the inhibition is 25.3%.
`Cc1cc(C)cc(NC(=O)C2CCCN2S(=O)(=O)c2cccc3cccnc23)c1` (stereo not drawn): the inhibition was -42.1%.
With `COc1ccc(CCNC(=O)C2CCCN(S(=O)(=O)c3ccc(OC)cc3)C2)cc1` (stereo not drawn) the figure was -35.9%.
For `Cc1ccc(-n2[nH]c(C)c(/C=N/N3C(=O)c4cccc5cccc(c45)C3=O)c2=O)cc1`, the inhibition is 20.9%.
With `CCOC(=O)c1nc(N)sc1C(=O)OCC` the figure was 50.8% (active); with `CC(C)CC(=O)NC(=S)NNC(=O)c1cccc([N+](=O)[O-])c1`, -16.7%.
Under `OC(CNCc1ccc2c(c1)OCO2)COc1ccccc1` (stereo not drawn) stands 0.8%; under `Cc1ccc(C)c(S(=O)(=O)Nc2cc(C)on2)c1`, 16.3%; under `CCOC(=O)CCc1c(C)c2ccc(OCc3nn[nH]n3)c(C)c2oc1=O`, -7.7%.
With `CCCCc1ccc(NC(=S)NCCCN2CCOCC2)cc1` the figure was 52.9% (active).
As to `CC(=O)N1c2ccc(S(=O)(=O)N3CCCC(C(=O)NCc4ccc(Cl)cc4)C3)cc2CC1C` (stereo not drawn), the inhibition is 52.7% (active).
Under `COc1cc(NC(=S)N2CCCC(C)C2)c(OC)cc1Cl` (stereo not drawn) stands 10.6%; under `C=CCN1C(=O)C2(OCCCO2)c2cccc(Cl)c21`, 19.2%.
Under `CN(C)CCN(C(=O)C1=COCCO1)c1nc2ccc(Cl)cc2s1` stands 17.5%; under `CCc1ccc(N2CC(C(=O)NC3=NCCS3)CC2=O)cc1` (stereo not drawn), 54.4% (active); under `COc1ccc(NC(=O)C2CCCN(S(=O)(=O)c3cccc4cccnc34)C2)cc1OC` (stereo not drawn), 23.6%.
With `Cc1cc(C)cc(NC(=S)NCCCN2CCOCC2)c1` the figure was -2.7%.
On to `COc1ccc(CCc2nc(-c3cccs3)no2)cc1`, for which the inhibition is -3.6%.
With `COc1ccc([N+](=O)[O-])cc1N(CC(=O)Nc1ccccc1C(=O)N1CCOCC1)S(C)(=O)=O` the figure was 29.6%.
Consider `COc1ccc(N2CCC(N3CCN(C)C(CCO)C3)CC2)cc1` (stereo not drawn), for which the inhibition was 6.5%.
Under `COc1ccc(N(CC(=O)N2CCOCC2)S(=O)(=O)c2ccccc2)cc1Cl` stands 18.1%; under `Cn1c(C(=O)N2CCCC(C(=O)NCc3ccccc3)C2)cc2sccc21` (stereo not drawn), 22.8%.
As to `CCOc1cccc(-c2nnc(SCC(=O)NC3CC3)n2C)c1`, the inhibition was 24%.
With `COc1cccc2cc(C(=O)N(C)C)c(=O)oc12` the figure was 18.2%; with `CC(=O)N1c2ccc(S(=O)(=O)N3CCC(C(=O)NCc4ccc(F)cc4)CC3)cc2CC1C` (stereo not drawn), 34.4%.
For `CN(CC(=O)Nc1c(Cl)cccc1Cl)C(=O)c1ccncc1`, the inhibition was 2.5%.
With `O=C(CNC(=O)c1cccnc1)N/N=C/c1cc(Br)c(O)c(Br)c1` the figure was 52.6% (active); with `COc1cc2c(cc1OC)CN(C(=O)c1cc(S(=O)(=O)N3CCCCC3)ccc1Cl)CC2`, 8.6%.
Turning to `O=C(NCCOc1cccnc1)c1ccc(OC2CCN(Cc3ccccn3)CC2)cc1`, the inhibition was 18.5%.
Regarding `COc1ccc(-c2cc(C(=O)n3cnc4ccccc43)c3ccccc3n2)cc1`, the inhibition was 51.6% (active).
With `O=C(O)c1cc(S(=O)(=O)N(Cc2ccccc2)c2ccccc2)ccc1Cl` the figure was 10.4%.
Under `CCCCC(=O)NCc1ccc(F)cc1` stands -4.1%; under `Clc1ccc(Nc2ncnc3c2nnn3Cc2ccccc2)cc1`, 16.3%.
For the compound `O=C(O)C1=NN(c2c(F)c(F)cc(F)c2F)C(=O)CC1`, the inhibition was -11.9%.
As to `CCOc1cc(C)ccc1OCc1nnc(SCC(=O)Nc2cccc(C(=O)O)c2)n1-c1ccccc1`, the inhibition was -8.4%.
Under `Cc1c(CCC(=O)O)c(=O)oc2c(C)c(OCc3ccccc3Cl)ccc12` stands 57.3% (active); under `CCc1nnc(NC(=O)c2cccc(S(=O)(=O)N(C)c3ccc(OC)cc3)c2)s1`, 13.9%.
Under `COC(=O)C1(CCSC)NC(c2ccc(OC)cc2OC)C2C(=O)N(c3cccc(C(C)=O)c3)C(=O)C21` (stereo not drawn) stands 4.9%; under `COc1ccccc1OCCNC(=O)CCNC(=O)c1ccccc1Cl`, -2.5%; under `COCC1CCN(C(=O)C2CCC(=O)N(CC3CCCCC3)C2)CC1` (stereo not drawn), 6.5%.
Under `COc1cccc(CNCc2ccc3c(c2)OCO3)c1` stands 3.6%; under `CCN(CC)c1ccc(/C=N/NC(=O)CNC(=O)c2cccs2)cc1`, 10.2%; under `O=C(/C=C/Nc1ccc(S(=O)(=O)Nc2cnc3ccccc3n2)cc1)c1cccnc1`, 16.5%.
With `O=C(Nc1nccs1)C1CCCN1S(=O)(=O)c1cccc2cccnc12` (stereo not drawn), the inhibition was 56.5% (active).
Under `O=C(N1CCCCC1)N1CCN(C(=O)N2CCCCC2)CC1` stands 17.7%.
With `CC1CCC2(CC1)NC(=O)N(CC(=O)c1ccc3c(c1)OCO3)C2=O` (stereo not drawn) the figure was 5.4%; with `CCOc1ccc2c(c1)c(=O)c(S(=O)(=O)c1ccc(C)cc1)cn2CC`, 52.5% (active); with `COc1ccc2oc(=O)cc(CN3CCOCC3)c2c1`, -2.3%.
Consider `CCC(=O)Nc1ccc(-c2ccc(N3CCCCC3)nn2)cc1`, for which the inhibition is -19.8%.
With `Cc1sc2ncn(CC(=O)NCCN(C)C)c(=O)c2c1S(=O)(=O)N1CCC(C)CC1` the figure was 5.1%; with `CC(=O)c1ccc(OC(=O)N2CCOCC2)cc1`, 1.7%.
Under `COc1cc(C(=O)N2CCN(C3CCC(C)CC3)CC2)cc(OC)c1OC` (stereo not drawn) stands 16.6%; under `O=C(c1nnc(-c2ccc(Cl)cc2)o1)C1CCCC1`, 51.3% (active); under `Cn1c(SCC(=O)NC2CCCCC2)nnc1-c1ccc(N)cc1`, 15.8%.
In the case of `O=C(O)C1CCC(CNS(=O)(=O)c2ccc(Br)cc2)CC1` (stereo not drawn), the inhibition is 13.3%.
With `CCc1ccc(CNC(=O)C2CCN(c3nnc(C)c4c(C)n(-c5ccc(C)cc5)nc34)CC2)cc1` the figure was -20.3%; with `CCOc1cc(/C=C2\C(=N)N3N=C(C)SC3=NC2=O)ccc1OCCOc1ccccc1`, 17.9%; with `Cc1cc(C)c(S(=O)(=O)c2cc(F)ccc2C)c(=O)[nH]1`, 56.9% (active).
With `Cc1ccccc1NS(=O)(=O)CCCCC(Cl)(Cl)Cl` the figure was 15.4%; with `COc1cccc(NC(=S)NCCCN2CCOCC2)c1`, 16.2%; with `CCOC(=O)c1ccc(NC(=O)c2nc[nH]c2C(=O)N[C@@H](CCCCNC(=O)OC(C)(C)C)C(=O)OC(C)(C)C)cc1`, 3.3%.
With `Cc1ccc(S(=O)(=O)N(CC(=O)Nc2cccnc2)c2ccc(Br)cc2)cc1` the figure was -1.5%; with `Cn1c(CCNS(=O)(=O)c2ccc(F)cc2)nnc1SCc1cccnc1`, 17%; with `CCc1ccccc1NC(=O)/C(=C/c1ccccc1)c1ccccc1`, -11.5%.
Regarding `CC(=O)c1ccc(NC(=O)CCc2nnc3ccc(NCc4ccco4)nn23)cc1`, the inhibition was -9.1%.
With `Fc1ccc(/C=N/n2c(COc3ccccc3)n[nH]c2=S)cc1` the figure was 26.3%.
Take `Cn1c(SCC(=O)NC2CCCCC2)nnc1-c1cc2ccccc2o1`: the inhibition was 55.6% (active).
Take `COc1ccc(S(=O)(=O)N2CCC(C(=O)N3CCCC3)CC2)cc1C`: the inhibition was -11.4%.
Under `CCn1c(C(O)c2cc(OC)ccc2OC)nc2ccccc21` (stereo not drawn) stands -40.5%.
Take `O=S(=O)(NC1CCCCC1N1CCC(O)CC1)c1ccc(Cl)cc1` (stereo not drawn): the inhibition was 17.2%.
As for `O=C1CCC(C(=O)N2CCCCO2)CN1Cc1cccc(C(F)(F)F)c1` (stereo not drawn), the inhibition was 23.9%.
Under `CCCCCn1c(=O)[nH]c2cc(C(=O)NCCCN3CCCCC3C)ccc2c1=O` (stereo not drawn) stands 22.4%; under `CC1CCN(C(=O)/C(=C\c2ccccc2F)NC(=O)c2ccccc2)CC1`, 18.5%; under `CCOc1ccc(N(CC(=O)NCc2ccc(OC)cc2)S(=O)(=O)c2c(C)noc2C)cc1`, 30.2%.
On to `CCOc1ccccc1OCCCNCc1ccccc1`, for which the inhibition was 59.7% (active).
With `Cc1cccc(C)c1NC(=O)C(Cl)C(=O)c1ccccc1` (stereo not drawn) the figure was 0%; with `Nc1nnnn1CC(=O)N/N=C/c1ccc(-c2cccc(Cl)c2)o1`, 5.3%.
With `Cc1[nH]c2ccccc2c1/C=N\NC(=O)Cn1nnc(-c2ccccc2)n1` the figure was -6.7%; with `O=C(Cn1nnc(-c2ccccc2)n1)N/N=C/c1ccc(-c2ccc(Cl)cc2)o1`, 50.8% (active); with `Cc1ccc(-c2nc(CS(=O)(=O)CC(=O)NCc3ccc4c(c3)OCO4)c(C)o2)cc1`, 9.7%.
